# Assay outcomes as filed in PubChem BioAssay.
# A selection: hits, their analogues and other compounds. The true share with any hit is near 15%.
# TDP1 cell CPT: growth inhibition of DT40 Tdp1-/-;hTDP1 cells with camptothecin (screen for TDP1 inhibitors); chicken DT40 Tdp1-/-;hTDP1 cells + 20 nM CPT, ATP luminescence, 48 h; Potency, µM (titrated, usually from 46.2 µM), hits mostly inhibitors; 12% of 420,000 active; AID 686979; note: nearly all actives have a fitted effect of over 55% in size
#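 Chicken DT40 Tdp1-/- cells stably complemented with human TDP1 were seeded at 400 cells/well in medium containing 20 nM camptothecin, exposed to pin-transferred compounds, and grown at 37 °C for at least 48 hr. Viability was read as ATP luminescence.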
# ELG1 repair inh: inhibitors of ELG1-dependent DNA repair in HEK293T cells. HEK293T ELG1-luciferase reporter, luminescence, 16 h; DNA damage induced by 5-fluorouridine. Potency, µM (highest dose often 46.1 µM), actives largely listed as inhibitors. 2.3% of 330,000 active; note: nearly all actives have a fitted effect of over 55% in size
#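 Luminescence from the luciferase reporter, measured 30 min after ONE-Glo reagent at room temperature, was the read-out. Beforehand, 2,000 cells per well were exposed for 16 hr at 37 °C to 5-fluorouridine together with compound or vehicle.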
# RORg inh: ROR gamma (mouse) transcription inhibition; Drosophila S2 Gal4-RORgamma UAS-luciferase reporter, 20 h; AID 2551; P51450; Potency, µM (titrated, usually from 53.6 µM), actives largely listed as inhibitors; 5.4% of 310,000 active; note: nearly all actives have a fitted effect of over 60% in size
#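 Stably transfected Drosophila Schneider cells are the test system, with ROR gamma fused to Gal4 and luciferase under UAS control; luminescence is read after 20 hr of 700 uM copper sulfate induction at ambient temperature.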
# Gal4-VP16 FLuc: inhibits Gal4-VP16 luciferase reporter, ROR gamma counter-screen; Potency, µM (top dose mostly 53.6 µM), actives largely listed as inhibitors; Drosophila S2 Gal4-VP16 UAS-luciferase, luminescence, 20 h; 3.5% of 310,000 active;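 note: Gal4-VP16 expression switched on by copper sulfate through the metallothionein promoter; nearly all actives have a fitted effect of over 50% in size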
# ALOX12 inh: blocks human arachidonate 12S-lipoxygenase; P18054; purified 12hLO, xylenol orange hydroperoxide absorbance; Potency, µM (highest dose often 108 µM), usual class: inhibitors; 1.1% of 580,000 active; AID 1671190
# Target sequence (P18054 whole entry, looked up): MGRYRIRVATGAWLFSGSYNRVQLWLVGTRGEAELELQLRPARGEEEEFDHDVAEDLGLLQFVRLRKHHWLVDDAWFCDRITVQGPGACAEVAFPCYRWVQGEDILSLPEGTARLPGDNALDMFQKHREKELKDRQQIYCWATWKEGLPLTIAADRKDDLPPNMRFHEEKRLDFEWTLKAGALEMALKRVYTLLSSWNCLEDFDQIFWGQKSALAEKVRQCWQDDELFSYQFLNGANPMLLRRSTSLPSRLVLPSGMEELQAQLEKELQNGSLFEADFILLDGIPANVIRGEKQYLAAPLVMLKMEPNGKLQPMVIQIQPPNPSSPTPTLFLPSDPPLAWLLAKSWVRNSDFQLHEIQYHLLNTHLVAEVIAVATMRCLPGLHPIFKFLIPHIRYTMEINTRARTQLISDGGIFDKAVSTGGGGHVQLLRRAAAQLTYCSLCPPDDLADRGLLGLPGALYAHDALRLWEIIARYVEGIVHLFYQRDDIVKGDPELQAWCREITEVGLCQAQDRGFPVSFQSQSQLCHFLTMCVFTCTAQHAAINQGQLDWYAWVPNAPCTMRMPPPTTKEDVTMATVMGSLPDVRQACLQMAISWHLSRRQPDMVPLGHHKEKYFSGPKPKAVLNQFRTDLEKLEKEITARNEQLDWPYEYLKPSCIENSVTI
#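 Hydroperoxide product was detected by ferrous iron/xylenol orange as the 573 to 405 nm absorbance ratio. Arachidonic acid at 40 uM (final) was turned over for 30 min at room temperature by 150 nM human 12hLO, pH 7.0 Hepes buffer, after 15 min compound preincubation.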
# DT40 TDP1 no CPT: qHTS for Inhibitors of human tyrosyl-DNA phosphodiesterase 1 (TDP1): qHTS in cells in absence of CPT; Potency, µM (titrated, usually from 46.2 µM), most hits filed as inhibitors; 15% of 420,000 active; AID 686978, 2013; DT40 Tdp1-/- hTDP1 cells, no CPT, ATP luminescence, 48 h; note: nearly all actives have a fitted effect of over 55% in size
#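 DT40 Tdp1-/-;hTDP1 cells, no CPT (DMSO vehicle only), 400 cells/well; compounds pin-transferred; ≥48 hr, 37 °C; CellTiter-Glo 30 min RT dark, luminescence read.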
# Numbers stand for hits; . = inactive; ? = inconclusive; / = not tested or not shown; ! = not confirmed by another sample; [ ] = dose if it differs, or a comment. Calls come from the whole dose curve; as a rule, active = well fitted curve in the direction sought with a large enough effect; inconclusive = small, poorly fitted or top-dose-only effect, or another doubt; inactive = no such curve, though single readings can be large; an effect the other way counts as inactive or inconclusive.
SMILES,TDP1 cell CPT,ELG1 repair inh,RORg inh,Gal4-VP16 FLuc,ALOX12 inh,DT40 TDP1 no CPT
CC1=NN(C(=O)c2csc(C(C)C)c2)C(O)(C(F)(F)F)C1 (centres undefined),0.73µM,.,5µM,4.5µM,.,1µM
O=C(O)c1ccc(/C=C/c2nc3ccccc3c(=O)[nH]2)cc1,.,.,.,.,.,.
Cc1ccc(Cl)cc1NC(=O)C1CCN(c2nc3ccccc3n3cccc23)CC1,?,/,/,/,.,16µM
COc1ccc(C(=O)OCc2c(F)cccc2Cl)cc1S(=O)(=O)N1CCOCC1,.,?,/,/,.,.
CCCc1cc(C(=O)N2CCOC(c3ccc(Cl)c(Cl)c3)C2)ccn1 (centres undefined),/,/,/,/,.,/
CCc1cc(-c2nnn(-c3cc(C(C)C)ccc3C)c2CC)ccc1-c1cn(CCc2c[nH]c3ccccc23)nn1,23.1µM,/,/,/,.,?
Cc1ccc(C(=O)OCC(=O)c2ccc(-c3ccccc3)cc2)s1,/,/,/,/,.,/
Cc1ccccc1C(=O)c1cccn1CC(=O)NCCN1CCN(c2cccc(C)c2C)CC1,16µM,.,?,?,.,8.2µM
S=c1[nH]nc(-c2ccco2)n1/N=C/c1ccccc1Cl,.,.,3.2µM,22µM,?,.
CC1CN(C)C(C)(C)CC1O (centres undefined),/,/,/,/,.,/
Cc1ccc(S(=O)(=O)N2CCCCC2)cc1C(=O)N1C(C)CCCC1C (centres undefined),?,?,/,/,.,13µM
CCC/C=C1/CCCOC(C(=O)NCc2ccc(C)o2)(C(F)(F)F)C1 (centres undefined),7.3µM,.,.,.,.,10µM
Cc1nc(C(F)(F)F)ccc1C(=O)N1CCC1(C)C(=O)NS(=O)(=O)c1cccc(F)c1 (centres undefined),.,/,/,/,45µM,.
O=c1[nH]c(=S)[nH]cc1Oc1ccc(Br)cc1Br,.,/,/,/,11.2µM,.
C=C(CC)C(=O)c1ccc(OCC(=O)O)c(Cl)c1Cl,16.8µM,.,?,?,.,18.4µM
COC(=O)C(C)N1C(=O)S/C(=C\c2cc(C)n(-c3ccccn3)c2C)C1=O (centres undefined),13µM,?,.,.,?,?
CCC(C(=O)NC1CCCCC1)n1nc(C)c2sc3ccccc3c2c1=O (centres undefined),10µM,/,/,/,.,9.2µM
CCNc1ccc(S(=O)(=O)N2CCOCC2)cc1NC(=O)Cc1c[nH]c2ccccc12,/,/,/,/,.,/
COc1ccc(C2C(C(C)=O)=C(O)C(=O)N2CCc2c[nH]c3ccccc23)cc1OC (centres undefined),.,.,.,.,?,.
CC1(C(=O)NS(=O)(=O)c2cccc(Cl)c2)CCN1C(=O)c1cccc(F)c1 (centres undefined),.,/,/,/,.,.
COc1cc(NC(=O)c2sc(C)nc2C)c(OC)cc1NC(=O)c1ccccc1,?,15µM,.,.,.,16µM
Cc1ccc(-c2cnc(CCC(=O)Nc3cccc(F)c3)o2)cc1C,/,/,/,/,.,/
C(=N\Nc1nc(Nc2ccccc2)nc(N2CCCCC2)n1)/c1ccco1,/,?,2.2µM,13µM,.,/
CC(C)C(C)NC(=O)CCC1CCCO1 (centres undefined),/,/,/,/,.,/
c1coc(CNc2nc(NCc3ccco3)c3ccccc3n2)c1,11µM,/,/,/,/,13µM
SMILES,TDP1 cell CPT,ELG1 repair inh,RORg inh,Gal4-VP16 FLuc,ALOX12 inh,DT40 TDP1 no CPT
CC(C)NC(=O)CSCc1c(Cl)cccc1Cl,?,.,.,.,.,15µM
CC1Cc2cc(S(=O)(=O)NCCC(=O)NCc3ccc(F)cc3)ccc2N1C(=O)C1CC1 (centres undefined),?,.,.,?,.,?
O=C(CN1CCCc2ccccc21)N1CCc2ccccc21,16µM,.,?,.,.,?
COc1ccc(Cc2nnc(SCC(=O)Nc3ncc(C)s3)o2)cc1,.,.,.,?,.,.
Cc1cc(/C=C2\SC(=S)N(C)C2=O)c(C)n1-c1cccc(O)c1,23µM,?,.,.,?,?
COCCNC(=O)C1CCC(CNS(=O)(=O)c2ccc3c(c2)CC(C)N3C(C)=O)CC1 (centres undefined),.,/,/,/,.,.
Cc1cccc(Cl)c1NC(=S)NN,?,.,5µM,?,?,13µM
Cc1cccc(CN(CC(=O)N/N=C/c2cccs2)S(=O)(=O)c2ccc(Cl)cc2)c1,?,.,?,.,.,29.1µM
COc1ccc(-c2cc3ccc(OCCN4CCN(CCO)CC4)cc3oc2=O)cc1,/,/,/,/,.,/
CC1CCN(C(=S)NC(=O)c2ccccc2)CC1,?,.,2.82µM,4.47µM,.,?
COc1ccc(-c2nc(C#N)c(N3CCCCC3)o2)cc1OC,/,/,/,/,.,/
O=C(CCC1CCCC1)NCc1nnc2c(-c3nc(C4CC4)no3)cccn12,/,/,/,/,.,/
CCCCn1c(-c2ccoc2C)n[nH]c1=S,.,.,.,.,?,.
CC(=O)NC1(C)CCCN(Cc2cccc(-c3cccc(F)c3)c2)C1 (centres undefined),/,/,/,/,.,/
CSc1cnn(Cc2ccccc2)c(=O)c1SCc1ccccc1,?,.,0.56µM,2.5µM,?,?
CCC1CCCCN1C(=O)CSc1nnc(-c2cc(OC)c(OC)c(OC)c2)o1 (centres undefined),/,/,/,/,.,/
CS(=O)(=O)c1ccc(C(=O)OCC(=O)N2CCCC2)cc1[N+](=O)[O-],5.01µM,/,/,/,/,3.98µM
CCc1cccc(CC)c1N(COC)C(=O)Cn1c(C)nc2ccccc21,?,/,/,/,.,?
O=C(NC1CCCC1)c1ccc2c(Cl)c3c(nc2c1)CCCC3,/,/,/,/,.,/
CCN(Cc1ccc(C)o1)C(=O)C(C)n1ccnc1C(C)C (centres undefined),/,/,/,/,.,/
Cc1ccc(-n2nc(-c3cccc(C)c3)c(C)c2-c2cccc(C)c2)cc1,/,/,/,/,.,/
CC(=O)c1ccc(NC(=O)O[C@@H]2CO[C@H]3[C@@H]2OC[C@@H]3NC(=O)Nc2ccccc2)cc1,/,/,/,/,.,/
COc1cc(OC)cc(C(=O)Nc2cccc(-c3cn4ccsc4n3)c2)c1,13µM,/,/,/,.,18µM
Cc1cccc(C)c1NC(=S)N(Cc1ccccc1)Cc1cccnc1,.,?,?,.,.,.
CCNC(=O)CN1c2ccc(Br)cc2-c2ccccc2S1(=O)=O,/,/,/,/,.,/
C=C(C)Cn1c(=O)c2c(nc(-n3nc(C)c(C)c3C)n2CCC)n(C)c1=O,/,/,/,/,.,/
CC(=O)OC1CC(C)(C)N(OC(=O)c2ccccc2)C(C)(C)C1,?,.,.,.,.,21µM
COc1ccc(Cc2nn3c(-c4cc(OC)c(OC)c(OC)c4)nnc3s2)cc1,?,?,.,.,.,?
Cc1ccc(NC2=C(Cl)C(=O)OC2OC(=O)c2ccco2)cc1 (centres undefined),?,.,11.2µM,.,?,16.4µM
